SMILES strings stand for the structures. Among all 16,000 compounds or so, about 5,700 (36%) were called active. About 24% were inconclusive and are not listed. The list shows a part of the results. Values without a mark were called inactive. Calls follow the shape of the dose curve; as a rule, active = well fitted curve in the direction sought with a large enough effect; inconclusive = small, poorly fitted or top-dose-only effect, or effect the other way; inactive = no such curve, though single readings can be large or run the other way.

The values below come from PubChem BioAssay AID1851 (National Center for Advancing Translational Sciences (NCATS), 2009).
% is scaled to controls: 0 for no effect and ±100 for the full control effect.

The target of this assay is Cytochrome P450 1A2 (Homo sapiens) (UniProt P05177). The assay can be described thus: Cytochrome panel assay with activity outcomes. The settings on record: recombinant CYP, pro-luciferin dealkylation, luminescence, p450-cyp1a2; series mostly up to 57.1 µM.
Cytochrome P450 1A2 (Homo sapiens), sequence (P05177 whole entry, looked up): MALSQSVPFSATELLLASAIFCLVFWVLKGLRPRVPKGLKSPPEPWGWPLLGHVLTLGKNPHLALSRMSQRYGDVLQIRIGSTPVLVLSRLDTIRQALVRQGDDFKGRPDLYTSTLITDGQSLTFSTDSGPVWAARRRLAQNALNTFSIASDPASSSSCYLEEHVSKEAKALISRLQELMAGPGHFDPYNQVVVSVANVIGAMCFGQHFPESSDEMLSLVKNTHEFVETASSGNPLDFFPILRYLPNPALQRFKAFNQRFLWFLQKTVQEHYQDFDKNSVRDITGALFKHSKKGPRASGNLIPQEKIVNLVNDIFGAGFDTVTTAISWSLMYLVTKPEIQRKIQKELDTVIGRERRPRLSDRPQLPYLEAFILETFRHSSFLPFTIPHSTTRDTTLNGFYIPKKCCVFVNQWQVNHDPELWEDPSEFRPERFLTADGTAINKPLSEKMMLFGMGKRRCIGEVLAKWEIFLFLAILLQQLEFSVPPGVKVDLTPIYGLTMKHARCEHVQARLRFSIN
What is called AC50 is the concentration giving half of the maximal activity seen. Consider `CN(C)C(=O)c1ccc(-c2ccc3ncnc(Nc4ccccc4)c3c2)cc1`, for which the AC50 is 15800 nM (active).

With `COc1cccc(-c2[nH]nc3c2C(c2ccsc2)C(C#N)=C(N)O3)c1` (stereo not drawn), the AC50 is 1120 nM (active).

On to `Cc1[nH]n(C(C)(C)C)c(=O)c1Sc1ccccc1`, for which the AC50 entry was “inactive”.

Regarding `O=C(N/N=C\c1cccc(O)c1)c1ccncc1`, the activity, negative = inhibition was -15.7% [at 11.4 µM]. As to `c1cncc(CNc2nc(-c3ccoc3)nc3ccccc23)c1`, the AC50 was 398 nM (active). Regarding `C/C(=C\C(=O)c1ccc(Cl)cc1)NCc1ccc2c(c1)OCO2`, the AC50 is 1000 nM (active). On the same count and under the same terms, in the case of `O=C(CCc1ccccc1)NNC(=O)C1CCCCC1` it was “inactive”; in that of `Cn1c(SCC(=O)N/N=C/C=C\c2ccco2)nc2ccccc21`, 2000 nM (active).

As for `Fc1ccc(Nc2nc(-c3ccoc3)nc3ccccc23)cc1`, the AC50 is 316 nM (active). In the case of `O=C(Cc1csc(Nc2nc(=S)[nH]c3ccccc23)n1)NCc1cccc(Cl)c1`, the AC50 is 4470 nM (active). Turning to `Cc1ccc(-n2[nH]c(=O)c3cccnc32)cc1`, the half-maximal activity concentration (AC50) was 2510 nM (active). Take `CS(=O)(=O)Nc1cccc(-c2ccc3ncnc(Nc4ccccc4)c3c2)c1`: the AC50 was 1000 nM (active).

On to `CCc1c(C(=O)O)[nH]c2ccc(Br)cc12`, for which the AC50 is 5010 nM (active). Same read-out and setting: in the case of `COc1cccc(Nc2ncc3nc(C)c(=O)n(C4CC4)c3n2)c1` it was 1260 nM (active); in that of `COc1ccc(OCc2nnc(SCC(=O)N3c4ccccc4Sc4ccc(Cl)cc43)o2)cc1`, “inactive”; in that of `CC(C)(C)c1ccc(C(=O)N2CCC(C(=O)NCCC3=CCCCC3)CC2)cc1`, “inactive”. On to `CCC#CCOCC(=O)Nc1ccccc1`, for which the AC50 is 25100 nM (active). On the same count and under the same terms, in the case of `O=C(CSc1ccc(Cl)cc1)Nc1cccc(-c2nc3ncccc3o2)c1` it was 8910 nM (active); in that of `COCCn1c(=O)c(-c2cccs2)nc2cnc(N(C)C)nc21`, 2000 nM (active); in that of `Cn1cccc1C(=O)N1CCC[C@@]2(CCN(C(c3ccccc3)c3ccccc3)C2)C1`, 20000 nM (active). Still for that read-out and setting: in the case of `C=CCN(CC=C)CC(O)Cn1c2ccccc2c2ccccc21` (stereo not drawn) it was 2000 nM (active). Consider `CC(C)c1ccccc1S(=O)c1ccccc1C(C)(C)O` (stereo not drawn), for which the activity, negative = inhibition is -10.7% [at 2.29 µM].

With `CC(=O)Oc1cc(C(F)(F)F)ccc1C(=O)O`, the activity, negative = inhibition was -7.55% [at 25.6 µM]. For the molecule `C#CCCCO/N=C1/C[C@@H](O)[C@@H](O)[C@@H]2[C@@H]3C(=O)N(CCC(=O)OCC)C(=O)[C@H]3CC[C@@H]12`, the activity, negative = inhibition is -0.481% [at 11.4 µM]. Turning to `Cc1cccc(C(=O)N2CCC(c3nc(-c4ccc(S(=O)(=O)N5CCOCC5)cc4)no3)CC2)c1`, the AC50 result was “inactive”. Still for that read-out and setting: in the case of `COc1ccc(C)cc1NC(=O)CCC(=O)Nc1nnc(C(F)(F)F)s1` it was “inactive”. Consider `CN(C)c1ncnc2ccc(-c3ccccc3C(F)(F)F)cc12`, for which the AC50 is 631 nM (active).
